Several values for one entry are separate records, joined by “and”; a condition that tells them apart may be missing. Equal values may be shown once. For some of these results: Entries with a potency or affinity are not part of this list. Activity calls are given as the source filed them. Unless noted, how the calls were made is not given here.
How the values were obtained:
[1] = antimalarial activity against Dd2 strain (AID 2302;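 active means growth inhibition above 50% at the single 2 µM test dose, taken to imply half-maximal potency below 2 µM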;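 further: 0% = DMSO untreated growth and 100% = chloroquine plus artemisinin killed control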); details: P. falciparum Dd2 in RBCs, LDH growth readout, 72 h; at 2 µM; active compounds read high
[2] = HepG2 cytotoxicity, primary screen, cytotoxicity control for P. falciparum antimalarial project, cell-based, ATP luminescence (AID 2303;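 active means inhibition above 50%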;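 further: 0% = DMSO wells and 100% = digitonin-killed cells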); details: HepG2 viability, 24-48 h, at 10 µM, active compounds read high
[3] = molecular target: L-lactate dehydrogenase (Plasmodium falciparum (isolate CDC / Honduras)) (UniProt Q27743); experiment: PfLDH activity inhibition – cell lysate, 3D7 strain, counter-screen for P. falciparum growth inhibition project (AID 2304);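 further: 0% = vehicle and 100% = reference inhibitor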; details: P. falciparum 3D7 crude extract, LDH APAD/NBT absorbance; at 2 µM; active compounds read high
[4] = inhibition of 3D7 malaria parasite growth – strain 3D7 (AID 2306);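 further: 0% = DMSO wells and 100% = chloroquine plus artemisinin control wells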; details: P. falciparum 3D7 erythrocytic growth, LDH absorbance, 72 h; at 2 µM; active compounds read high
[5] = molecular target: Calcium-dependent protein kinase 1 (Plasmodium falciparum (isolate 3D7)) (UniProt P62344); experiment: PfCDPK1 kinase inhibitors, biochemical, TCAMS library (AID 1159585; cut-off not given, nearly all actives have IC50 up to about 0.98 µM;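 further: inhibitors leave more ATP so luminescence rises with inhibition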); details: recombinant PfCDPK1, Kinase-Glo ATP depletion luminescence
[6] = molecular target: Plasmodium falciparum protein kinase 6 (PK6, PF3D7_1337100) (UniProt Q8IDW1); experiment: PfPK6 kinase inhibitors, biochemical, TCAMS library (AID 1159586); details: recombinant PfPK6, Kinase-Glo ATP depletion luminescence
[7] = molecular target: Protein kinase 7 (PK7), Plasmodium falciparum 3D7 (PF3D7_0213400) (UniProt Q7YTF7); experiment: inhibition of Plasmodium PK7 catalytic activity – biochemical, TCAMS antimalarial set, Kinase-Glo luminescence (AID 1159587); details: recombinant PfPK7, Kinase-Glo ATP depletion luminescence
[8] = molecular target: Calcium-dependent protein kinase 4 (Plasmodium falciparum (isolate 3D7)) (UniProt Q8IBS5); experiment: PfCDPK4 kinase inhibitors, biochemical, TCAMS library (AID 1159588; cut-off not given, nearly all actives have IC50 up to about 0.91 µM); details: recombinant PfCDPK4, Kinase-Glo ATP depletion luminescence
Sequence of Calcium-dependent protein kinase 4 (Plasmodium falciparum (isolate 3D7)) (Q8IBS5 whole entry, looked up): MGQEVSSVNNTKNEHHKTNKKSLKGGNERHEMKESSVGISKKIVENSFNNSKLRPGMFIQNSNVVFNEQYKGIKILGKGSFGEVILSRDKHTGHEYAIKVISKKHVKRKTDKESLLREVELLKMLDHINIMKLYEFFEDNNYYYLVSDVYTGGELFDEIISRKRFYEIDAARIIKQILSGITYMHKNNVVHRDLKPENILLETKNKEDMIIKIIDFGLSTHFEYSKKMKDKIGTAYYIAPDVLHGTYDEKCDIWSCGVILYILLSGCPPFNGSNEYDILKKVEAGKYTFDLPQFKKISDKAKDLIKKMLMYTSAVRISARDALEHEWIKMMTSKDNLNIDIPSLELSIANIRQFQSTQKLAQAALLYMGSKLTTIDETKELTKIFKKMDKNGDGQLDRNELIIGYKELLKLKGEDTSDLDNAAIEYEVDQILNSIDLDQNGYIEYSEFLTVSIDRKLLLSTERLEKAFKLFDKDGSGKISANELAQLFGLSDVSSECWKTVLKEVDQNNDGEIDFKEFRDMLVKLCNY

Sequence of Protein kinase 7 (PK7), Plasmodium falciparum 3D7 (PF3D7_0213400) (Q7YTF7 1-343): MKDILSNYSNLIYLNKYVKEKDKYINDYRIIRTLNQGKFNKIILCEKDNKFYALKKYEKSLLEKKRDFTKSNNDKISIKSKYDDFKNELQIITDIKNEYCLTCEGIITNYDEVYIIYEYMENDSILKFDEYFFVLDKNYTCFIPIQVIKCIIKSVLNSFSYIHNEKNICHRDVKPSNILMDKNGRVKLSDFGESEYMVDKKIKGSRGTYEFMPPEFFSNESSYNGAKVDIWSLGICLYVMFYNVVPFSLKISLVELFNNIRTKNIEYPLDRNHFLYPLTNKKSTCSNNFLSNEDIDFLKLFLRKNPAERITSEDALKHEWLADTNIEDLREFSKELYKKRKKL
Sequence of Plasmodium falciparum protein kinase 6 (PK6, PF3D7_1337100) (Q8IDW1 1-305): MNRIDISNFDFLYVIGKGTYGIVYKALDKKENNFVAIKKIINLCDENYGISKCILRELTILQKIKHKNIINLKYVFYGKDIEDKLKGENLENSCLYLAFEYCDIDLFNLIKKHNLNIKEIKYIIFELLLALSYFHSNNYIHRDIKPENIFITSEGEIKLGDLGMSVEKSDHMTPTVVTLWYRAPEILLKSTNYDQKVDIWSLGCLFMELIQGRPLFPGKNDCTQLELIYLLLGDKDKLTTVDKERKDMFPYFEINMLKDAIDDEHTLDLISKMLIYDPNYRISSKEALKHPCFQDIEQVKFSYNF
Sequence of L-lactate dehydrogenase (Plasmodium falciparum (isolate CDC / Honduras)) (Q27743 whole entry, looked up): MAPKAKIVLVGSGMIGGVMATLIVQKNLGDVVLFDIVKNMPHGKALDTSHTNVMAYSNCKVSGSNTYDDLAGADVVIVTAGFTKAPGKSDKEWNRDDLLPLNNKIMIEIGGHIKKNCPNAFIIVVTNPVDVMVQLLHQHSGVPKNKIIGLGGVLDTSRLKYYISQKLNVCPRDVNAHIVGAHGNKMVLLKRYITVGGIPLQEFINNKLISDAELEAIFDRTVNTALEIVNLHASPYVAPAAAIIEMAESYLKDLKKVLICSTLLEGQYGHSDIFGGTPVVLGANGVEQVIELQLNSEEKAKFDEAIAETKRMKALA
Sequence of Calcium-dependent protein kinase 1 (Plasmodium falciparum (isolate 3D7)) (P62344 whole entry, looked up): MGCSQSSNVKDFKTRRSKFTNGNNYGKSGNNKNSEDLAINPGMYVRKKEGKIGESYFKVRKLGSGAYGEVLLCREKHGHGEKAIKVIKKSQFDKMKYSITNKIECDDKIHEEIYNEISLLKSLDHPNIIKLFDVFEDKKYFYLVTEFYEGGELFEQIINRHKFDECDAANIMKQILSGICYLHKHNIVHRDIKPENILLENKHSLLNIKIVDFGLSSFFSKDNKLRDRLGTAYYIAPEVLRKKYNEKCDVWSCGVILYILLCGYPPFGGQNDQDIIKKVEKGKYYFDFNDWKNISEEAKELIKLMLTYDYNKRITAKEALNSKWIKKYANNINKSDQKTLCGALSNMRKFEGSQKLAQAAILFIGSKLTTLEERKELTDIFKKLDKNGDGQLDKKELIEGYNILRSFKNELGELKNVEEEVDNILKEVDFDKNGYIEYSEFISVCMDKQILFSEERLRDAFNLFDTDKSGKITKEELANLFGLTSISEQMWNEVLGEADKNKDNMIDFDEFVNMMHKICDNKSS

Cc1[nH]c2ccc(NS(C)(=O)=O)cc2c1C1CCN(CC2CCN(C(=O)/C=C/c3ccc(Cl)c(Cl)c3)CC2)CC1
active: growth inhibition [1] 83% | growth inhibition [4] 99%
inactive: inhibition [2] 15% | inhibition [3] -4% | outcome [5] | outcome [6] | outcome [7] | outcome [8]

COc1ccc(CC(C)NCC(O)c2cccc(C(F)(F)F)c2)cc1F (centres undefined)
active: growth inhibition [1] 65% | growth inhibition [4] 91%
inactive: inhibition [2] -4% | inhibition [3] -8% | outcome [5] | outcome [6] | outcome [7] | outcome [8]

CCCCCC(C)C(C)c1cc(O)c2c3c(c(=O)oc2c1)CN(Cc1ccccc1)CC3 (centres undefined)
inactive: growth inhibition [1] 47% | inhibition [2] 4% | inhibition [3] -2% | outcome [5] | outcome [6] | outcome [7] | outcome [8]
active: growth inhibition [4] 99%

O=C(NC1CCC(CN2CCC(c3c[nH]c4ccccc34)CC2)CC1)c1ccc(-c2cc(C(F)(F)F)ccc2Cl)o1 (centres undefined)
inactive: growth inhibition [1] 34% | inhibition [2] 5% | inhibition [3] 3% | outcome [5] | outcome [6] | outcome [7] | outcome [8]
active: growth inhibition [4] 102%

CNCC(O)c1cc(Cl)c(Cl)cc1C (centres undefined)
active: growth inhibition [1] 88% | growth inhibition [4] 98%
inactive: inhibition [2] 0% | inhibition [3] 2% | outcome [5] | outcome [6] | outcome [7] | outcome [8]

O=C(NCCC1CCN(CCc2c[nH]c3ccccc23)CC1)Nc1ccc(Cl)c(Cl)c1
active: growth inhibition [4] 101%
inactive: growth inhibition [1] 5% | inhibition [2] 18% | inhibition [3] -2% | outcome [5] | outcome [6] | outcome [7] | outcome [8]

COCCNCc1ccc(-c2ccc(CN(C(=O)NC3CCCCC3)C3CCN(Cc4ccccc4)CC3)cc2)cc1
inactive: inhibition [2] 29% | inhibition [3] -1% | outcome [5] | outcome [6] | outcome [7] | outcome [8]
active: growth inhibition [1] 84% | growth inhibition [4] 94%

O=C(/C=C/c1ccc(Cl)cc1)NC1CCC(CN2CCC(c3c[nH]c4ccccc34)CC2)CC1 (centres undefined)
inactive: inhibition [2] 39% and 40% | inhibition [3] -6% and 4% | outcome [5] | outcome [6] | outcome [7] | outcome [8]
active: growth inhibition [1] 67% and 90% | growth inhibition [4] 99% and 100%

CCC1CN2CCc3cc(OC)c(OC)cc3C2CC1CC1NCCc2c1[nH]c1ccc(O)cc21 (centres undefined)
inactive: inhibition [2] 45% | inhibition [3] -7% | outcome [5] | outcome [6] | outcome [7] | outcome [8]
active: growth inhibition [1] 100% | growth inhibition [4] 99%

FC(F)(F)c1ccc(NC(=S)NC2CCC(CN3CCC(c4c[nH]c5ccccc45)CC3)CC2)cc1 (centres undefined)
inactive: inhibition [3] 2% and -1% | outcome [5] | outcome [6] | outcome [7] | outcome [8]
active: growth inhibition [1] 99% and 100% | inhibition [2] 65% and 92% | growth inhibition [4] 100% and 101%

O=C(/C=C/c1ccc(Cl)c(Cl)c1)N1CCC(CN2CCC(c3c(Br)[nH]c4ccccc34)CC2)CC1
active: growth inhibition [1] 99% | growth inhibition [4] 100%
inactive: inhibition [2] 41% | inhibition [3] -4% | outcome [5] | outcome [6] | outcome [7] | outcome [8]

CCCCCCCCNCC(O)c1ccc(Cl)c(Cl)c1 (centres undefined)
inactive: inhibition [2] -4% | inhibition [3] -3% | outcome [5] | outcome [6] | outcome [7] | outcome [8]
active: growth inhibition [1] 87% | growth inhibition [4] 99%

CC(=O)Nc1ccc(OCCN(CC(F)(F)F)c2ccc(C#N)cc2C(F)(F)F)cc1
active: growth inhibition [1] 83% | growth inhibition [4] 81%
inactive: inhibition [2] -1% | inhibition [3] 1% | outcome [5] | outcome [6] | outcome [7] | outcome [8]

CC(Cc1ccc(OCc2ccc(CCN(C)C)cc2)cc1)NCCc1cccc(Cl)c1 (centres undefined)
active: growth inhibition [1] 78% | growth inhibition [4] 100%
inactive: inhibition [2] 42% | inhibition [3] 5% | outcome [5] | outcome [6] | outcome [7] | outcome [8]

O=C(/C=C/c1ccc(Cl)c(Cl)c1)N1CCC(CN2CCC(c3c(-c4ccccc4)[nH]c4ccccc34)CC2)CC1
active: growth inhibition [1] 99% | growth inhibition [4] 101%
inactive: inhibition [2] 43% | inhibition [3] -8% | outcome [5] | outcome [6] | outcome [7] | outcome [8]

CCCCCC(C)C(C)c1cc(O)c2c(c1)OC(C)(C)c1cnccc1-2 (centres undefined)
active: growth inhibition [1] 74% | growth inhibition [4] 94%
inactive: inhibition [2] 7% | inhibition [3] -3% | outcome [5] | outcome [6] | outcome [7] | outcome [8]

O=C(c1cc(C(=O)NCc2ccc(Cl)cc2)c(=O)n(Cc2ccc(Cl)cc2)c1)c1cc(Cl)ccc1O
inactive: growth inhibition [1] 4% | inhibition [2] 6% | inhibition [3] -1% | outcome [5] | outcome [6] | outcome [7] | outcome [8]
active: growth inhibition [4] 80%

CCCCCc1cc(O)c2c(c1)OC(C)(C)CC2C1=CCN(Cc2cccnc2)CC1 (centres undefined)
active: growth inhibition [1] 97% | growth inhibition [4] 97%
inactive: inhibition [2] 15% | inhibition [3] -1% | outcome [5] | outcome [6] | outcome [7] | outcome [8]

CC(C)C[C@H](Nc1ccc(C#N)c2ccccc12)C(=O)N[C@@H]1CCCc2ccccc21
inactive: inhibition [2] 38% | inhibition [3] 10% | outcome [5] | outcome [6] | outcome [7] | outcome [8]
active: growth inhibition [1] 100% | growth inhibition [4] 99%

O=C(/C=C/c1ccc(Cl)c(Cl)c1)NCCCCCN1[C@@H]2CC[C@H]1CC(c1c[nH]c3ccc(O)cc13)C2 (some centres undefined)
inactive: growth inhibition [1] -1% and 20% | inhibition [2] 26% and 9% | inhibition [3] 2% and -6% | outcome [5] | outcome [6] | outcome [7] | outcome [8]
active: growth inhibition [4] 100% and 91%

CCC(C)CN1CCC(N(C)c2cc(NC(=O)c3ccc(F)cc3)ccn2)CC1 (centres undefined)
inactive: growth inhibition [1] 32% | inhibition [2] 4% | inhibition [3] -5% | outcome [5] | outcome [6] | outcome [7] | outcome [8]
active: growth inhibition [4] 93%

Cc1cc(-c2ncc[nH]2)ccc1-c1ccc(C(=O)N2CCc3cc4c(cc32)C2(CCN(C)CC2)CO4)cc1
active: growth inhibition [1] 98% | growth inhibition [4] 101%
inactive: inhibition [2] 32% | inhibition [3] 0% | outcome [5] | outcome [6] | outcome [7] | outcome [8]

Cc1cc(CN2CCN(CCOC(c3ccccc3)c3ccccc3)CC2)ccc1O
inactive: inhibition [2] 9% | inhibition [3] -1% | outcome [5] | outcome [6] | outcome [7] | outcome [8]
active: growth inhibition [1] 96% | growth inhibition [4] 97%

Cc1[nH]c2ccc(O)cc2c1C1CCN(CC2CCC(NC(=O)/C=C/c3ccc(Cl)c(Cl)c3)CC2)CC1 (centres undefined)
active: growth inhibition [1] 95% | growth inhibition [4] 102%
inactive: inhibition [2] 19% | inhibition [3] 3% | outcome [5] | outcome [6] | outcome [7] | outcome [8]

Cc1cccc(N2CCN(Cc3cc(Cl)ccc3O)CC2)c1C
inactive: inhibition [2] -2% | inhibition [3] 2% | outcome [5] | outcome [6] | outcome [7] | outcome [8]
active: growth inhibition [1] 96% | growth inhibition [4] 96%

Oc1ccc2[nH]cc(C3=CCN(Cc4ccccc4)CC3)c2c1
active: growth inhibition [1] 67% | growth inhibition [4] 94%
inactive: inhibition [2] 1% | inhibition [3] 7% | outcome [5] | outcome [6] | outcome [7] | outcome [8]

CC(Cc1ccc(Oc2ccccc2)cc1)NCC(O)c1cccc(C(F)(F)F)c1 (centres undefined)
inactive: inhibition [2] 16% | inhibition [3] 4% | outcome [5] | outcome [6] | outcome [7] | outcome [8]
active: growth inhibition [1] 99% | growth inhibition [4] 98%

S=C(Nc1ccc2c(c1)OCCO2)NC1CCC(CN2CCC(c3c[nH]c4ccccc34)CC2)CC1 (centres undefined)
active: growth inhibition [4] 96% and 92%
inactive: growth inhibition [1] 7% and 1% | inhibition [2] 31% and 32% | inhibition [3] -8% and -1% | outcome [5] | outcome [6] | outcome [7] | outcome [8]

CC[C@H]1CN2CC[C@H]1C[C@H]2[C@H](O)c1cc(-c2ccc(OC(F)(F)F)cc2)nc2ccc(OC)cc12
inactive: inhibition [2] 24% | inhibition [3] 0% | outcome [5] | outcome [6] | outcome [7] | outcome [8]
active: growth inhibition [1] 99% | growth inhibition [4] 98%

O=C(NCc1ccccc1)c1nn(CCCN2CCC3(CC2)C(=O)NCN3c2ccccc2)cc1-c1ccc(Cl)c(Cl)c1
inactive: growth inhibition [1] 21% | inhibition [2] 6% | inhibition [3] -5% | outcome [5] | outcome [6] | outcome [7] | outcome [8]
active: growth inhibition [4] 88%

COC(=O)c1ccc(CC(C)NCC(O)c2cccc(C(F)(F)F)c2)c(Cl)c1 (centres undefined)
active: growth inhibition [1] 98% | growth inhibition [4] 99%
inactive: inhibition [2] -10% | inhibition [3] 1% | outcome [5] | outcome [6] | outcome [7] | outcome [8]

CC[C@H]1CN2CC[C@H]1C[C@H]2[C@H](O)c1cc(/C=C/c2ccc(F)cc2)nc2ccc(OC)cc12
active: growth inhibition [1] 99% | inhibition [2] 55% | growth inhibition [4] 99%
inactive: inhibition [3] -1% | outcome [5] | outcome [6] | outcome [7] | outcome [8]

Cc1ccc(-n2nc(C)c3c2NC(=O)CSC3c2ccsc2)cc1 (centres undefined)
inactive: growth inhibition [1] 11% | inhibition [2] -14% | inhibition [3] 2% | outcome [5] | outcome [6] | outcome [7] | outcome [8]
active: growth inhibition [4] 97%

CNC(=O)c1ccc2[nH]cc(C3CCN(CC4CCC(NC(=O)/C=C/c5ccc(Cl)c(Cl)c5)CC4)CC3)c2c1 (centres undefined)
active: growth inhibition [1] 90% | growth inhibition [4] 100%
inactive: inhibition [2] -1% | inhibition [3] -7% | outcome [5] | outcome [6] | outcome [7] | outcome [8]

O=C(NC1CCN(CC2(c3ccc(Cl)cc3)CCC2)CC1)c1cscn1
active: growth inhibition [1] 95% | growth inhibition [4] 98%
inactive: inhibition [2] -2% | inhibition [3] -1% | outcome [5] | outcome [6] | outcome [7] | outcome [8]

COC(=O)c1ccc(CC(C)NCC(O)c2cccc(C(F)(F)F)c2)c(OC)c1 (centres undefined)
active: growth inhibition [1] 98% | growth inhibition [4] 100%
inactive: inhibition [2] 5% | inhibition [3] 7% | outcome [5] | outcome [6] | outcome [7] | outcome [8]

Cc1cccc(C(=O)Nc2ccnc(N(C)C3CCN(Cc4cccc(O)c4)CC3)c2)c1
inactive: inhibition [2] 5% | inhibition [3] -1% | outcome [5] | outcome [6] | outcome [7] | outcome [8]
active: growth inhibition [1] 62% | growth inhibition [4] 89%

CCN1CCC(N2CCC(n3c(C)nc4cc(C(F)(F)F)ccc43)CC2)CC1
inactive: growth inhibition [1] 16% | inhibition [2] 6% | inhibition [3] 1% | outcome [5] | outcome [6] | outcome [7] | outcome [8]
active: growth inhibition [4] 93%

Source: PubChem BioAssay
